Many of the other results were omitted from the sample, so hits are more common in it than they were.
CD40 NFkB inh: inhibitors of CD40-induced NF-kB signaling, primary screen, BL2 cells, luciferase reporter, single point; CD40L-induced, 4 h; inhibition, % at 10 µM; 83,000 tested, 0.94% active; AID 1053188, 2014;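 active means mean inhibition of at least 50% with a set share of replicates also reaching that level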;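 further: 0% = neutral control wells and 100% = IKK inhibitor VII at 50 µM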
Numbers without * were called inactive; ! = repeats disagree; [ ] = another dose, or the depositor's remark.

SMILES | CD40 NFkB inh
COc1ccc(-c2ccc3n(c2=O)C[C@H]2[C@H](CO)[C@@H](C(=O)N(C)C)N(CC4CCOCC4)[C@@H]32)cc1 | 2[25 µM]
CNC[C@@H]1Oc2ccc(N(C)C)cc2C(=O)N([C@@H](C)CO)C[C@@H]1C | 18[25 µM]
N#C[C@H]1[C@@H](c2ccc(C#CC3CCCCC3)cc2)[C@@H](CO)N1C(=O)Nc1ccc(F)cc1 | 62*[25 µM]
O=C(C1CCCC1)N1CC[C@@H]2[C@H](CO)Nc3ccc(C#Cc4ccc(F)cc4)cc3[C@@H]21 | -6
O=C(NCCC1CCCCN1S(=O)(=O)c1ccc(F)cc1)C(=O)Nc1ccccc1 (stereo not given) | 9
O=C(c1cccc(F)c1)N1CCCCN2[C@H](C1)[C@H](c1ccc(-c3cncnc3)cc1)[C@@H]2CO | 1[25 µM]
COCCN(C[C@@H]1[C@@H](c2ccccc2)[C@H](CO)N1C(=O)C1CC1)C(C)=O | -10[25 µM]
Cc1nn(-c2ccccc2)nc1-c1nnc(-c2cccc3ccccc23)o1 | -2
O=C(Nc1ccccc1)N1CC(=O)N2[C@H](CO)[C@H](c3ccc(C#CC4CCCCC4)cc3)[C@H]2C1 | 9[25 µM]
NCc1c(O)ccc2ccccc12 | -3
O=S(=O)(c1ccccc1)N1[C@@H]2CNC[C@H]1C2c1ccc(/C=C/c2ccccc2)cc1 (stereo not given in full) | 51*!
C[C@H](CO)N1C[C@H](C)[C@@H](CN(C)Cc2ccc(C(=O)O)cc2)Oc2ccc(NS(=O)(=O)c3cccs3)cc2C1=O | 0[25 µM]
C[C@H]1CN([C@@H](C)CO)C(=O)CCCn2nncc2CO[C@H]1CN(C)C(=O)C1CC1 | -3
O=C(Nc1ccccc1Cl)N1[C@@H]2CNC[C@H]1C2c1ccc(-c2ccccc2)cc1 (stereo not given in full) | 4
COc1ccc(S(=O)(=O)N(C)C[C@@H]2OCCCC[C@H](C)Oc3ccc(NC(=O)Nc4ccc(C(F)(F)F)cc4)cc3C(=O)N([C@@H](C)CO)C[C@@H]2C)cc1 | -6
Cc1ncn(-c2ccc(C(=O)Oc3ccccc3)cn2)n1 | 38*
COc1ccc(S(=O)(=O)NC(CC(C)C)C(=O)NC(C)c2cccs2)cc1 (stereo not given) | 9
COc1cccc(S(=O)(=O)N2C[C@@H](O)COC[C@@H]3O[C@H](CC(=O)NCCCN4CCOCC4)CC[C@H]32)c1 | -1[25 µM]
CC(=O)Nc1ccc(S(=O)(=O)N(C)c2ccc(OCC(=O)NCCc3ccccc3F)cc2)cc1 | -10
C[C@@H]1CN([C@@H](C)CO)C(=O)CCCn2cc(nn2)CO[C@@H]1CN(C)C(=O)Nc1ccc(N2CCCCC2)cc1 | -14[25 µM]
COc1cc(C(=O)OC2CCN(C)CC2)cc(OC)c1OC | 16
O=C(COC(=O)c1ccccc1-c1ccccc1[N+](=O)[O-])c1ccccc1 | -12
COc1ccc(NC(=O)CNc2cc(S(=O)(=O)N3CCOCC3)ccc2NCC2CCCO2)cc1 (stereo not given) | -10
COc1ccccc1NC(=O)N1C[C@H]2[C@@H](c3ccccc31)[C@H](CO)N2C(=O)C1CCCC1 | -7[25 µM]
CCS(=O)(=O)N1[C@H](CO)[C@@H](c2ccc(C#Cc3ccccc3F)cc2)[C@@H]1C#N | 65*[25 µM]
SMILES | CD40 NFkB inh
Cc1ccc(C)c(NC(=O)Cc2nc(CNCC(C)C)cs2)c1 | 8
Nn1c(SCC(=O)NC2CCCC2)nnc1C(F)(F)F | 6
Cc1cc(O)c(C(C)C)cc1C1(c2cc(C(C)C)c(O)cc2C)OC(=O)c2ccccc21 | 39*
C[C@@H]1CN([C@@H](C)CO)C(=O)c2cccc(NC(=O)Nc3ccc(C(F)(F)F)cc3)c2O[C@H]1CN(C)S(=O)(=O)c1cn(C)cn1 | -6[25 µM]
CC(=O)OCC(=O)Nc1ccccc1C | 4
O=C1CNC[C@H]2[C@H](c3ccc(C4=CCCC4)cc3)[C@H](CO)N12 | 20[25 µM]
CS(=O)(=O)N1[C@H](CO)[C@H](c2ccccc2-c2ccccc2F)[C@@H]1C#N | 4[25 µM]
CCOC(=O)c1cc2c(ccn2C)n1Cc1ccc(C#N)cc1 | 55*
COc1ccc(CN(CCC(c2ccco2)C(C)C)C(C)=O)cc1OC (stereo not given) | 5
Cc1ccc2c(=O)c3ccccc3n(CCCN)c2c1C | 79*[25 µM]
Cc1ccc(S(=O)(=O)Nc2ccc3c(c2)C(=O)N([C@@H](C)CO)C[C@H](C)[C@H](CN(C)S(=O)(=O)c2cccs2)OCCCC[C@H](C)O3)cc1 | -7[25 µM]
CC(=O)NC(CC(C)C)C(=O)NC(Cc1ccccc1)C(=O)CCl (stereo not given) | -3
O=C1S/C(=C\c2ccc(N3CCOCC3)o2)C(=O)N1Cc1ccc(F)cc1 | 82*
COCCn1c(C)cc(C(=O)COC(=O)c2ccc(-n3nc(C)cc3C)cc2)c1C | 8
COc1cccc(NC(=O)N2CC(=O)N3[C@H](CO)[C@@H](c4ccc(C#CCC5CCCC5)cc4)[C@H]3C2)c1 | 64*[25 µM]
O=C(NCc1ccc2c(c1)OCO2)[C@H]1[C@H](CO)[C@H]2Cn3c(cccc3=O)[C@@H]1N2Cc1cccnc1 | 5[25 µM]
CCOC(=O)C1=C(COC(=O)c2cc(Br)c(Br)s2)NC(=O)NC1C (stereo not given) | -5
CC(=O)c1cc(-c2ccccc2)n(CC(=O)NCc2cccs2)c1C | 54*
CCC(=O)N1CCCCN2[C@H](C1)[C@H](c1ccc(-c3cccc(C(=O)N(C)C)c3)cc1)[C@@H]2CO | -3[25 µM]
C[C@@H]1CN([C@H](C)CO)C(=O)Cc2cc(NS(=O)(=O)c3ccc(F)cc3)ccc2O[C@H]1CN(C)Cc1ccncc1 | 5[25 µM]
O=C1C=CC(=O)C2=C1C1c3ccccc3C2c2ccccc21 | 59*[25 µM]
COc1ccc(C(=O)Nc2ccc(C(=O)OCC(=O)c3ccccc3)cc2)cc1 | 3
C[C@@H]1CN([C@H](C)CO)C(=O)Cc2cc(NS(=O)(=O)c3ccc(F)cc3)ccc2O[C@@H]1CN(C)Cc1ccncc1 | 3[25 µM]
COc1ccc(S(=O)(=O)N(Cc2cccnc2)Cc2cc3ccccc3[nH]c2=O)cc1 | 6
C#CCSc1nnc(-c2cc3c(C(F)(F)F)nn(C)c3s2)n1C | 11
SMILES | CD40 NFkB inh
Cc1ccc(-c2cc(C(=O)NCc3ccco3)c3ccccc3n2)o1 | -10
c1c2c(cc3sc(N4CCOCC4)nc13)OCCO2 | 87*
CSCCNC(=O)C1(C)CCN1C(=O)CCc1ccccc1 (stereo not given) | -3
N#C[C@@H]1[C@@H](c2ccc(C3=CCCCC3)cc2)[C@H](CO)N1S(=O)(=O)c1cccc(F)c1 | -8
C[C@@H]1CN([C@@H](C)CO)C(=O)c2cccc(NS(=O)(=O)c3cn(C)cn3)c2O[C@@H]1CN(C)C(=O)Nc1ccc(F)cc1 | -7[25 µM]
CCc1csc(N2[C@H](C#N)[C@@H](c3ccc(-c4ccc(F)cc4)cc3)[C@@H]2CO)n1 | 19
CC(C)NC(=O)NCC[C@H]1CC[C@H](NS(=O)(=O)c2ccc(Oc3ccccc3)cc2)[C@@H](CO)O1 | 1[25 µM]
O=C(COC(=O)c1ccc(O)cc1O)Nc1nnc(-c2ccccc2)o1 | 15
NCC(O)COCCC12CC3CC(CC(C3)C1)C2 (stereo not given) | 15
O=C(COc1ccc2c(c1)OCO2)Nc1nnc(Cc2ccccc2)s1 | 12
Cc1occc1-c1nc(-c2ccccn2)no1 | -48
CCCNC(=O)N1CC2(C1)CN(C(=O)Nc1ccc(F)cc1)[C@@H](CO)c1[nH]c3cc(OC)ccc3c12 | -10[25 µM]
CN(CC(=O)N1CCCCC1)S(=O)(=O)c1ccc(Cl)cc1 | -8
O=C(Nc1ccccn1)c1ccc(-c2ccccc2)cc1 | 113*
O=C(Nc1cccc(Cl)c1)N1[C@@H]2CNC[C@H]1C2c1ccc(/C=C/c2ccccc2)cc1 (stereo not given in full) | 7[25 µM]
O=C(Nc1ccccc1)c1cn2ccccc2n1 | 69*
O=C(C[C@@H]1CC[C@@H](NC(=O)C2CCOCC2)[C@@H](CO)O1)NCC1CCCCC1 | 1[25 µM]
